# Compounds with a hit are over-represented: about 10% of the library has one in this group of screens.
# GLS inh: qHTS for Inhibitors of Glutaminase (GLS) | Glutaminase kidney isoform, mitochondrial (Homo sapiens), O94925 | GLS enzymatic activity, qHTS titration | Potency, µM (top dose mostly 45.5 µM), for inactives: top-dose activity change, negative = inhibition, most hits filed as inhibitors | 410,000 compounds, 0.21% hits | AID 624170, 2012; note: % is set by controls: 0 for no effect and ±100 for the full control effect
#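 Compounds were pin-transferred onto hKGA, after which L-glutamine (1 mM solution) and a detection mix of glutamate oxidase, HRP and Amplex Red were added. Initial and 30 min RT fluorescence reads were collected.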
# BAZ2B block: qHTS Assay for Inhibitors of BAZ2B; AlphaScreen BAZ2B-H3K14Ac peptide displacement; Potency, µM (doses to about 114 µM), without a hit: at the highest dose activity change, negative = inhibition, most hits filed as inhibitors; 360,000 compounds, 4.4% hits; note: % is set by controls: 0 for no effect and ±100 for the full control effect; nearly all actives have a fitted effect of over 60% in size
#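 Inhibition is scored as reduced AlphaScreen emission. The BAZ2B/b-H3(5-23)K14Ac complex (50 nM each) in PBS pH 7.4, 0.01% Tween-20 meets compound (up to 110 uM) for 30 min at RT before bead addition.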
# G9a inh: qHTS Assay for Inhibitors of Histone Lysine Methyltransferase G9a; Histone-lysine N-methyltransferase EHMT2 (Homo sapiens), Q96KQ7; G9a H3K9 monomethylation, AlphaScreen, 2 h; Potency, µM (titrated, usually from 102 µM), inactives show at the highest dose activity, negative = inhibition, most hits filed as inhibitors; 350,000 compounds, 8.8% hits; note: % is set by controls: 0 for no effect and ±100 for the full control effect; nearly all actives have a fitted effect of over 75% in size
#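 Chemiluminescent proximity detection of H3K9 monomethylation, read after 10 min bead incubation in the dark. Reaction: 20 nM G9a, 500 nM biotin-H3K9 peptide, 20 uM SAM cofactor, 2 h, room temperature, following 15 min enzyme-compound preincubation.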
# HP1b chromo inh: HTS for Inhibitors of HP1-beta Chromodomain Interactions with Methylated Histone Tails; Potency, µM (highest dose often 114 µM), for inactives: at the highest dose activity change, negative = inhibition, hits mostly inhibitors; 390,000 compounds, 0.56% hits; AlphaScreen HP1-beta / biotin-H3K9me3 peptide binding; note: nearly all actives have a fitted effect of over 70% in size
#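 Compound inhibition of the preformed complex between 50 nM HP1-beta and 50 nM biotinylated H3K9me3 peptide was read by AlphaScreen. Buffer was PBS pH 7.4 with 0.01% Tween-20. Incubations ran 30 min at room temperature, with 10 ug/mL donor/acceptor beads.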
# L3MBTL1 inh: qHTS Assay for the Inhibitors of L3MBTL1 | Lethal(3)malignant brain tumor-like protein 1 (Homo sapiens), Q9Y468 | AlphaScreen L3MBTL1–H3K9me1 peptide binding | Potency, µM (highest dose often 57.1 µM), for inactives: at the top dose activity, negative = inhibition, usual class: inhibitors | 230,000 compounds, 0.66% hits | AID 485360, 2010; note: % is set by controls: 0 for no effect and ±100 for the full control effect; nearly all actives have a fitted effect of over 60% in size
#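 Displacement of a biotinylated histone H3(1-15) peptide monomethylated at Lys9 (75 nM) from L3MBTL1 (50 nM) was measured by AlphaScreen after a 30 min room-temperature compound incubation; cefsulodin titration served as intraplate control.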
# JMJD2A Tudor: qHTS Assay for Inhibitors of JMJD2A-Tudor Domain. Lysine-specific demethylase 4A (Homo sapiens), O75164. AlphaScreen JMJD2A-Tudor / H3K4me3 peptide binding. Potency, µM (doses to about 114 µM), for inactives: at the top dose activity change, negative = inhibition, most hits filed as inhibitors. 390,000 compounds, 4.4% hits; note: % is set by controls: 0 for no effect and ±100 for the full control effect; nearly all actives have a fitted effect of over 50% in size
# Starred values were filed as active, the others as inactive; ? = inconclusive; · = not tested or not shown; ! = not confirmed by another sample; [ ] = another dose, or the depositor's remark. Calls come from the whole dose curve; as a rule, active = well fitted curve in the direction sought with a large enough effect; inconclusive = small, poorly fitted or top-dose-only effect, or another doubt; inactive = no such curve, though single readings can be large; an effect the other way counts as inactive or inconclusive. Potency is the fitted concentration of half-maximal effect.
SMILES,GLS inh,BAZ2B block,G9a inh,HP1b chromo inh,L3MBTL1 inh,JMJD2A Tudor
CC(=O)c1c(C)[nH]c(C(=O)CSc2ccc(F)cc2)c1C,5%,-2%,-27%,23%,-2%,-12%
Cc1ccc(C(=O)C(c2ccccc2)N2Cc3ccccc3C2=N)cc1 (stereo not given),-1%,32µM*,11µM*,?,?,28µM*
CCOCCCn1c(SCC(=O)Nc2ccccc2CC)nc2ccccc2c1=O,-12%,-2%,12%[59 µM],25%,·,-5%
CCc1cccc(C)c1NC(=O)c1cnn(-c2ccc(OC)cc2)c1C1CCN(C(=O)OC(C)(C)C)CC1,0%,5%[57.1 µM],-27%[59 µM],31%,·,-17%
COc1cccc2sc(N3CCN(C(=O)CCS(=O)(=O)c4ccc(F)cc4)CC3)nc12,-9%,-5%,-1%[59 µM],0%,·,-12%
CC(=O)c1ccc(S(=O)(=O)N2CCN(C(=O)c3ccccc3Cc3ccccc3)CC2)cc1,-2%,-1%,9%[0.501 µM],19%,-13%,-1%
CC1C(=O)N2CCCc3cc(NS(=O)(=O)c4ccc([N+](=O)[O-])cc4)cc1c32 (stereo not given),22%,-2%,?,-1%,-6%,-11%
Nc1nc(NCc2ccco2)nc(NC2CCCCC2)c1[N+](=O)[O-],-4%,2%,0%,0%,-3%,-3%
Cc1ccccc1-n1nc(CO)c(C(=O)NCc2cccnc2)n1,-1%,-14%,7%[59 µM],36%,·,-10%
CN(C)CCN(C(=O)c1ccccc1Cl)c1nc2c(Cl)cccc2s1,2%,-65%,10µM*,?,-3%,25µM*
COc1ccc(-c2nc(S(=O)(=O)c3ccc(C)cc3)c(N3CCCCC3)o2)cc1,-7%,?,3.5µM*,?,·,50µM*
CC(C)C[C@@H](CNCC(=O)[C@H](Cc1ccccc1)NC(=O)c1[nH]cnc1C(=O)N[C@H](CN)CC(C)C)NC(=O)c1nc[nH]c1C(=O)N[C@@H](CC(=O)O)C(=O)O,13µM*,·,·,37%,·,28µM*
O=C(c1ccco1)N1CCN(C2CC(=O)N(c3ccc(F)c(Cl)c3)C2=O)CC1 (stereo not given),0%,3%,28µM*,36%,·,-3%
CC(C)(C)c1ccc(-c2csc(NNC3=NCCCCC3)n2)cc1,14%,?,13µM*,?,·,?
CCOc1cc(/C=N/Nc2cccc(C(=O)O)c2)ccc1OC(=O)c1ccccc1,24%,?,10µM*,?,-20%,?
COc1ccc(Cl)cc1NC(=O)C(C)n1nnc2sc3c(c2c1=O)CCCC3 (stereo not given),-1%,-19%,14µM*,9%,·,-33%
CCOC(=O)c1c(NC(C)=O)c2c3c(sc2n1Cc1cc(C)ccc1C)CCCC3,-7%,4%,5%[59 µM],15%,·,-13%
CC(C)COP(=O)(c1ccc(N(C)C)cc1)C(O)c1ccccn1 (stereo not given),47%,·,3.5µM*,27%,-2%,1.3µM*
Cc1cccc(CSc2nc3c(c(=O)[nH]2)C(c2cccc(O)c2)CC(=O)N3)c1 (stereo not given),5%,-35%,?,3%,·,?
O=c1c2ccccc2ncn1Cc1ccc(Cl)c(Cl)c1,-1%,3%,·,45%,-6%,-2%
CC1CCC/C(=C\Nc2ccc(C(=O)O)cc2)C1=O (stereo not given),9%,-1%,?,36%,·,-6%
CCCCCC(=O)NNC(=S)NC(=O)c1cccc([N+](=O)[O-])c1,0%,-33%,7.9µM*,-18%,-4%,35µM*
COc1ccc(NC2=CC(=O)N(C)C2=O)cc1,0%,-13%,-23%[59 µM],32%,-2%,-15%
O=C(COC(=O)Cc1ccc(S(=O)(=O)N2CCCCC2)s1)Nc1ccc2c(c1)OCO2,6%,·,22µM*,3%,-6%,-27%
O=C(O)c1cc(-c2cc(C(=O)O)c3ccccc3n2)nc2ccccc12,·,3%,8%,·,·,·
SMILES,GLS inh,BAZ2B block,G9a inh,HP1b chromo inh,L3MBTL1 inh,JMJD2A Tudor
COc1ccc(Cl)cc1NC(=O)c1ocnc1C,0%,-1%,50µM*,28%,-3%,-3%
Cc1c(NC(=O)C(C)(C)Oc2ccc(Cl)cc2)cccc1-c1nc2ccccc2o1,0%,8%,22%[59 µM],44%,·,9%
O=C(N/N=C/c1ccc(O)c(O)c1)c1cc(-c2ccccc2)nc2ccccc12,13µM*,?,45µM*,-29%,·,?
O=C(NNc1c(Cl)cccc1Cl)c1c(F)cccc1Cl,-1%,13%,-1%,54%,-12%,-8%
O=C1Nc2ccccc2C12OCC(COc1ccc(Cl)cc1)O2 (stereo not given),1%,10%,-7%[12.7 µM],-18%,·,79µM*
CCN(CC)c1ccc(NC(=O)CSc2nnc(N)s2)cc1C,29%,-18%,56µM*,39%,·,-19%
O=C(CSc1nc2c(cnn2-c2ccc(F)cc2)c(=O)[nH]1)N1CCOCC1,9%,9%,79µM*,20%,11%,-12%
O=c1c(-c2ccc(Cl)cc2)[n+]([O-])c2ccccc2n1O,8%,?,11µM*,-8%,-4%,25µM*
CNc1ccc(/C=C(\CCC(=O)O)c2nc3ccccc3s2)cc1[N+](=O)[O-],-23%,45µM*,?,29%,-12%,-17%
COc1ccc(CNC(=O)CCNC(=O)N2CCn3c2nc2ccccc23)cc1,19%,-17%[57.1 µM],45µM*,34%,·,40µM*
Cc1ncc(C[n+]2csc(CCOP(=O)(O)OP(=O)(O)O)c2C)c(N)n1,-2%,·,23%[59 µM],·,·,·
O=C(NC1CCCCC1)c1cnn2c1NC(=C1CC1)C=C2C(F)F,·,·,·,21%,·,·
CN=c1scc(-c2ccc(OC)cc2)n1/N=C(\C)c1cccnc1,5%,32µM*,32µM*,45µM*,?,50µM*
O=C(CSc1nnc(-c2ccco2)c(-c2ccco2)n1)c1ccccc1,-17%,-1%,7%,?,-2%,45µM*
O=C(CSc1ccc2nnc(-c3ccncc3)n2n1)Nc1ccc2c(c1)OCCO2,-11%,1%,-2%,22%,·,-6%
CCOc1ccc(N=CC2=C(O)CC(c3ccco3)CC2=O)cc1 (stereo not given),2%,-1%,4%[59 µM],0%,-5%,-10%
CC(=O)N1CCc2cc(S(=O)(=O)CCC(=O)NCc3ccc(Cl)cc3)ccc21,7%,-3%,-1%[59 µM],30%,·,1%
